Where “and” joins values, the source holds several entries; their conditions need not be identical. Identical values can stand only once. Results filed as inconclusive are left out. Calls of active or inactive are those of the source. Unless noted, calls follow the shape of the dose curve; as a rule, active = well fitted curve in the direction sought with a large enough effect; inconclusive = small, poorly fitted or top-dose-only effect, or another doubt; inactive = no such curve, though single readings can be large; an effect the other way counts as inactive or inconclusive.
System: not listed separately
Assay: Primary qHTS for small molecule stabilizers of the endoplasmic reticulum resident proteome: Secreted ER Calcium Modulated Protein (SERCaMP) assay (AID 1508630); also: % is scaled to controls: 0 for no effect and ±100 for the full control effect
Settings: SH-SY5Y GLuc-SERCaMP (Gaussia luciferase released on ER calcium loss) secretion, thapsigargin, luminescence; series mostly up to 38.4 µM
Method in brief: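 The SH-SY5Y reporter protocol was run at 3 concentrations up to 38.3 uM (primary) or 11 concentrations (follow-up): 16 h compound, 100 nM thapsigargin for 4 h, then extracellular luciferase luminescence.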

Row | Structure (SMILES) | outcome
1 | O=C1NC(=O)C(=Cc2ccc3nccc(-c4ccncc4)c3c2)S1 | inactive
2 | CC1(C)CC(O)CC(C)(C)N1[O] | inactive
3 | CCN1CCN(C(=O)N[C@H](C(=O)N[C@@H]2C(=O)N3C(C(=O)O)=C(CSc4nnnn4C)CS[C@@H]23)c2ccc(O)cc2)C(=O)C1=O | inactive
4 | C[C@@H](Oc1ccc2[nH]nc(C=Cc3cnn(CCO)c3)c2c1)c1c(Cl)cncc1Cl | inactive

Biological target: Cytochrome P450 2D6 (Homo sapiens) (UniProt P10635)
Assay: Cytochrome P450 family 2 subfamily D member 6 (CYP2D6) small molecule antagonists: luciferase biochemical (cell-free) qHTS assay (AID 1645840; active = well fitted curve in the direction sought with a large enough effect in the repeat runs; an effect the other way counts as inactive or inconclusive; also: nearly all actives have a fitted effect of over 55% in size; also: potency is read from the fitted curve at half-maximal effect; as to activity change, negative = inhibition: % is scaled to controls: 0 for no effect and ±100 for the full control effect)
Settings: P450-Glo CYP2D6 enzyme, luciferin luminescence, 1 h; series mostly up to 57.4 µM
Method in brief: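 P450-Glo CYP2D6 system: proluciferin substrate converted by enzyme to luciferin, read by luminescence proportional to activity. Enzyme-substrate mix with compound 10 min at room temperature, then NADPH regeneration 1 h before detection reagent.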

Cytochrome P450 2D6 (Homo sapiens), sequence (P10635 whole entry, looked up): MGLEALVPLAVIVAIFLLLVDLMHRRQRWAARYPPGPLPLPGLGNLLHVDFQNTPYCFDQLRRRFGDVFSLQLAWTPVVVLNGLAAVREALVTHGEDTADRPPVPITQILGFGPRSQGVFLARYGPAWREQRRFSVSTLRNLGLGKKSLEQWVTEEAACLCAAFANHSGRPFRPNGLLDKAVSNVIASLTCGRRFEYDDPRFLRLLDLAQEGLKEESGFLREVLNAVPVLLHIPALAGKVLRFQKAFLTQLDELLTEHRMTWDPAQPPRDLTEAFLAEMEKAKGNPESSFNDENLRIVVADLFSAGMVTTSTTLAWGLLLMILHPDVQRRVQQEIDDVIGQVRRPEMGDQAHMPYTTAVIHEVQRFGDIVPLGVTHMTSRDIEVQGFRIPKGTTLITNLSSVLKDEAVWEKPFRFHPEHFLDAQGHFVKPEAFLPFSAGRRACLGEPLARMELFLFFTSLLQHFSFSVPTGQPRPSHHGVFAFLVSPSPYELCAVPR

Row | Structure (SMILES) | Potency
5 | Oc1cc2c(cc1O)C1c3ccc(O)c(O)c3OCC1(O)C2 (stereo unspecified) | inactive
6 | CN1CCc2c(c3ccccc3n2Cc2ccc(C(=O)NO)cc2)C1 | 7.56 µM (active)
7 | O=C(Nc1cc2cc[nH]c2cn1)c1ccccc1 | 13.5 µM (active)

Biological target: Cytochrome P450 2C9 (Homo sapiens) (UniProt P11712)
Assay: Cytochrome P450 family 2 subfamily C member 9 (CYP2C9) small molecule antagonists: luciferase biochemical (cell-free) qHTS assay (AID 1645842; active = well fitted curve in the direction sought with a large enough effect in the repeat runs; an effect the other way counts as inactive or inconclusive; also: nearly all actives have a fitted effect of over 55% in size; also: potency is read from the fitted curve at half-maximal effect; as to activity change, negative = inhibition: % is scaled to controls: 0 for no effect and ±100 for the full control effect)
Settings: P450-Glo CYP2C9 enzyme assay, luciferin luminescence; series mostly up to 57.4 µM
Method in brief: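 P450-Glo CYP2C9 system: proluciferin substrate with enzyme in mix containing 0.4% BSA, 10 min at room temperature, then NADPH regeneration solution added and incubated 1 h at 37C. Detection reagent stopped reaction; luminescence read after 20 min as RLU.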

Cytochrome P450 2C9 (Homo sapiens), sequence (P11712 whole entry, looked up): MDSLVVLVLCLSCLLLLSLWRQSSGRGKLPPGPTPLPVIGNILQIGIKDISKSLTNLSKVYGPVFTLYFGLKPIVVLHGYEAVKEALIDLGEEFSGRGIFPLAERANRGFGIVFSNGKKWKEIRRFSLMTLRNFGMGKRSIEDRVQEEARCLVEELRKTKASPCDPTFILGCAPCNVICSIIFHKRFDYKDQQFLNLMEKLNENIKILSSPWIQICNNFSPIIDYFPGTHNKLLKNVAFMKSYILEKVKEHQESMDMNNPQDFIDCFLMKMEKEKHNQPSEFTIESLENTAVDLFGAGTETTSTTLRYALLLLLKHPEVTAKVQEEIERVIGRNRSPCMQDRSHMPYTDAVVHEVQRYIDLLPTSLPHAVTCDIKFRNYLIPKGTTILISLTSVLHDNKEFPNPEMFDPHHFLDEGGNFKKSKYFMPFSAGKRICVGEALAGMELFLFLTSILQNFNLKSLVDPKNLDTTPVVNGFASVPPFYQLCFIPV

Row | Structure (SMILES) | Potency
8 | Oc1cc2c(cc1O)C1c3ccc(O)c(O)c3OCC1(O)C2 (stereo unspecified) | 21.3 µM (active)
9 | CN1CCc2c(c3ccccc3n2Cc2ccc(C(=O)NO)cc2)C1 | inactive
10 | Oc1ccc([C@@H]2Oc3ccc(O)cc3[C@@H]3CCC[C@@H]32)cc1 | inactive
11 | O=C(Nc1cc2cc[nH]c2cn1)c1ccccc1 | 4.77 µM (active)

System: not listed separately
Assay: Primary qHTS for inhibitors of nuclear receptor binding SET domain protein 2 (NSD2) in an isogenic RCH-ACV NSD2 p.E1099K mutant (9B) (AID 1645876); also: nearly all actives have a fitted effect of over 70% in size; also: potency is read from the fitted curve at half-maximal effect
Settings: RCH-ACV NSD2 E1099K (9B) viability, CellTiter-Glo, 72 h; series mostly up to 44.9 µM

Row | Structure (SMILES) | Potency
12 | CC(N[C@H]1CCCC[C@H]1NC(=O)c1ccc(Cl)cc1)c1cccc2ccccc12 (stereo partly specified) | 6.61 µM (active)
13 | CCN(CC)CCCCNc1ncc2c(n1)N(C)C(=O)N(c1c(Cl)c(OC)cc(OC)c1Cl)C2 | 14.8 µM (active)
14 | CN1CCc2c(c3ccccc3n2Cc2ccc(C(=O)NO)cc2)C1 | 16.3 µM (active) and 18.6 µM (active)
15 | Oc1ccc([C@@H]2Oc3ccc(O)cc3[C@@H]3CCC[C@@H]32)cc1 | 8.33 µM (active)
16 | O=C(Nc1cc2cc[nH]c2cn1)c1ccccc1 | 12.9 µM (active)
17 | CN(C)c1ccc(C(=O)NCCCCCCC(=O)NO)cc1 | 0.525 µM (active)
18 | NC(=NCCCCCCN=C(N)N=C(N)Nc1ccc(Cl)cc1)N=C(N)Nc1ccc(Cl)cc1 | 4.17 µM (active)
19 | CNC(=O)Nc1ccc(-c2nc(N3CC4CCC(C3)O4)c3cnn(C4CCC5(CC4)OCCO5)c3n2)cc1 | 0.0742 µM (active)
20 | CCNC(=O)Nc1ccc(-c2nc3c(c(N4CCOC[C@H]4C)n2)CCN(C2COC2)C3)cc1 | 0.731 µM (active)
21 | COc1cc(CCc2cc(NC(=O)c3ccc(N4C[C@@H](C)N[C@@H](C)C4)cc3)n[nH]2)cc(OC)c1 | 9.34 µM (active)
22 | CCCCCCCCc1ccc(CCC(N)(CO)CO)cc1 | 8.33 µM (active)
23 | N#CNC(=NCCCCCCOc1ccc(Cl)cc1)Nc1ccncc1 | 0.0047 µM (active)
24 | C[C@@H](Cc1cc2c(c(C(N)=O)c1)N(CCCO)CC2)NCCOc1ccccc1OCC(F)(F)F | inactive
25 | CCc1ccc(C(=O)Nc2cc(CN3CCN(C)CC3)cc(C(F)(F)F)c2)cc1C#Cc1cnc2ccnn2c1 | 5.78 µM (active) and 5.25 µM (active)
26 | Nc1ccc(C(=O)Nc2cccc(-c3nc(N4CCOCC4)c4oc5ncccc5c4n3)c2)cn1 | 1.15 µM (active) and 1.48 µM (active)

System: not listed separately
Assay: Primary qHTS for inhibitors of nuclear receptor binding SET domain protein 2 (NSD2) in an RCH-ACV wild type WT cells (2C) (AID 1645877); also: nearly all actives have a fitted effect of over 70% in size; also: potency is read from the fitted curve at half-maximal effect
Settings: RCH-ACV (leukaemia line) NSD2 WT (2C) viability, CellTiter-Glo, 72 h; series mostly up to 44.9 µM

Row | Structure (SMILES) | Potency
27 | CC(N[C@H]1CCCC[C@H]1NC(=O)c1ccc(Cl)cc1)c1cccc2ccccc12 (stereo partly specified) | 6.61 µM (active)
28 | CN1CCc2c(c3ccccc3n2Cc2ccc(C(=O)NO)cc2)C1 | 11.5 µM (active) and 16.6 µM (active)
29 | O=C(Nc1cc2cc[nH]c2cn1)c1ccccc1 | 9.16 µM (active)
30 | CCNC(=O)Nc1ccc(-c2nc3c(c(N4CCOC[C@H]4C)n2)CCN(C2COC2)C3)cc1 | 1.3 µM (active)
31 | COc1cc(CCc2cc(NC(=O)c3ccc(N4C[C@@H](C)N[C@@H](C)C4)cc3)n[nH]2)cc(OC)c1 | 5.9 µM (active)
32 | CCCCCCCCc1ccc(CCC(N)(CO)CO)cc1 | 8.33 µM (active)
33 | N#CNC(=NCCCCCCOc1ccc(Cl)cc1)Nc1ccncc1 | 0.0093 µM (active)
34 | C[C@@H](Cc1cc2c(c(C(N)=O)c1)N(CCCO)CC2)NCCOc1ccccc1OCC(F)(F)F | inactive
35 | CCc1ccc(C(=O)Nc2cc(CN3CCN(C)CC3)cc(C(F)(F)F)c2)cc1C#Cc1cnc2ccnn2c1 | 5.15 µM (active) and 4.17 µM (active)

Biological target: Catechol O-methyltransferase (Homo sapiens) (UniProt P21964)
Assay: Confirmatory Screen for Target Class Profiling of Small Molecule Inhibitors of Methyltransferases (AID 1745852; calls by dose curve; also: potency is read from the fitted curve at half-maximal effect; as to activity change, negative = inhibition: % is scaled to controls: 0 for no effect and ±100 for the full control effect)
Settings: MTase-Glo luminescence, SAH detection, recombinant enzyme; measured here: COMT max response; stronger effect = lower value

Catechol O-methyltransferase (Homo sapiens), sequence (P21964 whole entry, looked up): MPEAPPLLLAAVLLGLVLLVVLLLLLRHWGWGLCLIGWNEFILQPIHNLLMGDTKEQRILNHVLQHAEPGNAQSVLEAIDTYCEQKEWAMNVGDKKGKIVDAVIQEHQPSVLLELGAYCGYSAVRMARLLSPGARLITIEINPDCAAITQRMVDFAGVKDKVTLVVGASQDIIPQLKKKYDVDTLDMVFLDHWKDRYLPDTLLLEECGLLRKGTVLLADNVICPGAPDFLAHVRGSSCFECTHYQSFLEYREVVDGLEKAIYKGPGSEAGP

Row | Structure (SMILES) | activity
36 | CN1CCc2c(c3ccccc3n2Cc2ccc(C(=O)NO)cc2)C1 | 0%
37 | O=C(Nc1cc2cc[nH]c2cn1)c1ccccc1 | -83.5%
38 | Cn1cc(-c2cnn3c(N)c(Br)c([C@H]4CCCNC4)nc23)cn1 | -1.78%

Biological target: Guanidinoacetate N-methyltransferase (Homo sapiens) (UniProt Q14353)
Assay: as above
Settings: MTase-Glo luminescence, SAH detection, recombinant enzyme; activity change, negative = inhibition: at 57.3 µM (top of the series); series mostly up to 57.3 µM

Row | Structure (SMILES) | activity change, negative = inhibition | Potency
39 | CN1CCc2c(c3ccccc3n2Cc2ccc(C(=O)NO)cc2)C1 | -3.04% | 
40 | O=C(Nc1cc2cc[nH]c2cn1)c1ccccc1 |  | 19.2 µM (active)
41 | Cn1cc(-c2cnn3c(N)c(Br)c([C@H]4CCCNC4)nc23)cn1 | 2.57% | 
